How the values were obtained:
Assay in all cases: log2 ratio of Biotin-Ahx-Ub-VS probe labelling (fragment/DMSO); higher = less target engagement (more negative = stronger competition), active = hit call of the paper (q ≤ 0.05, log2 ratio ≤ -1)
Details in all cases: compound concentration: 200 uM; treatment time: 3 h
USP19 = target: T1, USP19 (UniProt O94966)
T1 sequence (whole entry): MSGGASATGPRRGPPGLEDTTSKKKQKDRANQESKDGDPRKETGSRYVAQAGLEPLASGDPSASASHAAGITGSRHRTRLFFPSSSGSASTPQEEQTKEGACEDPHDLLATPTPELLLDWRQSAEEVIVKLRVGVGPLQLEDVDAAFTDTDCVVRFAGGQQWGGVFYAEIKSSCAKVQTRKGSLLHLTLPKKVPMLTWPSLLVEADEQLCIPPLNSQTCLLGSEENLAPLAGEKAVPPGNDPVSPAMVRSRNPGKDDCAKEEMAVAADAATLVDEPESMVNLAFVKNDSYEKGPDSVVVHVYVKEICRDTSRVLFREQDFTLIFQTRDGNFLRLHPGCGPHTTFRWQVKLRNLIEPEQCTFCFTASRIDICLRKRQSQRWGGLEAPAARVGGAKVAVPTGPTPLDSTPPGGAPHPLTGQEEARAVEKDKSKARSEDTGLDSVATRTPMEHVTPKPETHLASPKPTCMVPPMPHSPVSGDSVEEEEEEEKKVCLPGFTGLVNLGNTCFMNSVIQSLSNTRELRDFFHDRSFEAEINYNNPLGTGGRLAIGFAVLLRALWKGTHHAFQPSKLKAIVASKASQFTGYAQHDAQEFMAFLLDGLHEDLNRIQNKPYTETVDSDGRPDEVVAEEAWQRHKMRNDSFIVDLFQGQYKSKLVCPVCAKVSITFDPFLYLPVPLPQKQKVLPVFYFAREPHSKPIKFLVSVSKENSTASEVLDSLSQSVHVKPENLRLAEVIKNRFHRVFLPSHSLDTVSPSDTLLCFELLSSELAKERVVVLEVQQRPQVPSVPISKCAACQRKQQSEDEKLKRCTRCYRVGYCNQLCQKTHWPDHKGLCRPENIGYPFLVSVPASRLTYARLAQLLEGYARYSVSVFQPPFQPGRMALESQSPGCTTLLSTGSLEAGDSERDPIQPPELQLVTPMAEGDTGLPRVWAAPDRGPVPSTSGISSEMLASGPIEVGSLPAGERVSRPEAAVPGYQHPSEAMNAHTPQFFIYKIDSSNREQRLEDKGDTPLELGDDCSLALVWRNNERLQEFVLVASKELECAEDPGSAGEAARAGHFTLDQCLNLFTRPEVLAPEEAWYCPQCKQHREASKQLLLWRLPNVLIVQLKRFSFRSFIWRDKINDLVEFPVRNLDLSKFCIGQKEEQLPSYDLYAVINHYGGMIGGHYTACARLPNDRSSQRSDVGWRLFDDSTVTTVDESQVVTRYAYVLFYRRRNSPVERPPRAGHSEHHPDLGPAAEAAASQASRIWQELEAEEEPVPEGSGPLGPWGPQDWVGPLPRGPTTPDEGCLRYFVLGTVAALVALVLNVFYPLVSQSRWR
Procedure, shortened: (§1)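 Average log2 ratios of fragment over vehicle were obtained by unpaired t-test from global-median-normalised Spectronaut label-free quantities. Proteins with ≥2 unique peptides were included. HEK293T lysate (495 µg per sample) was treated in triplicate with fragment at 200 µM or vehicle for 3 h, then with Biotin-Ahx-Ub-VS at 0.5 µM final for 1 h, and labelled DUBs were NeutrAvidin-enriched and run by diaPASEF LC-MS/MS.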

USP24 = USP24 (UniProt Q9UPU5)
Procedure, shortened: as §1

USP25 = target: T2, USP25 (UniProt Q9UHP3)
T2 sequence (whole entry): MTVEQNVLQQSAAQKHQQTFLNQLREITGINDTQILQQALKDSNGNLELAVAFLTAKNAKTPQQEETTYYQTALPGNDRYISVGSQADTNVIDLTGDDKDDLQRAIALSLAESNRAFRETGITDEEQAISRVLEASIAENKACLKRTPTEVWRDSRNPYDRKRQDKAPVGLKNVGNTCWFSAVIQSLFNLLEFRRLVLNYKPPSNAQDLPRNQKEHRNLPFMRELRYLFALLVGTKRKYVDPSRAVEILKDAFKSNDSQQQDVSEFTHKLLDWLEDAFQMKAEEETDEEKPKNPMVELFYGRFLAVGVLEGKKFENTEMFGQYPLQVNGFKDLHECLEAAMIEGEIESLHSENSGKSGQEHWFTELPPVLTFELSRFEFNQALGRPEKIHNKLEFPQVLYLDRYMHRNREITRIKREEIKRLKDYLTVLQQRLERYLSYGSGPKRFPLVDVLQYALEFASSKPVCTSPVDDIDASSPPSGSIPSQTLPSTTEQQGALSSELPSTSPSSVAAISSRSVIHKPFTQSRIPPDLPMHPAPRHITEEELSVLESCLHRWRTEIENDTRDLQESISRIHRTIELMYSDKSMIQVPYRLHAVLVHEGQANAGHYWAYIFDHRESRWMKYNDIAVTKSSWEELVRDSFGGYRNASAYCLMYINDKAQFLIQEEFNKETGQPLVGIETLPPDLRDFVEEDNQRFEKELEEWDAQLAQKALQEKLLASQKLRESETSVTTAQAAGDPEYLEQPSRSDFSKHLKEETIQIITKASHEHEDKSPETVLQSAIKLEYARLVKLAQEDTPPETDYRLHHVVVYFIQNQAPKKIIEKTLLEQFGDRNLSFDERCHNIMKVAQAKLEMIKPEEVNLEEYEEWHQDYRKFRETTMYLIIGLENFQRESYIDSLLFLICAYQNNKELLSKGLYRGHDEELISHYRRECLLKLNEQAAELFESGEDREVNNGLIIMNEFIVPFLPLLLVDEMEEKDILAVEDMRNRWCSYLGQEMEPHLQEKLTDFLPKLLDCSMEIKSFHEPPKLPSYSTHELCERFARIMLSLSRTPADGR
Procedure, shortened: as §1

USP28 = target: T3, USP28 (UniProt Q96RU2)
T3 sequence (whole entry): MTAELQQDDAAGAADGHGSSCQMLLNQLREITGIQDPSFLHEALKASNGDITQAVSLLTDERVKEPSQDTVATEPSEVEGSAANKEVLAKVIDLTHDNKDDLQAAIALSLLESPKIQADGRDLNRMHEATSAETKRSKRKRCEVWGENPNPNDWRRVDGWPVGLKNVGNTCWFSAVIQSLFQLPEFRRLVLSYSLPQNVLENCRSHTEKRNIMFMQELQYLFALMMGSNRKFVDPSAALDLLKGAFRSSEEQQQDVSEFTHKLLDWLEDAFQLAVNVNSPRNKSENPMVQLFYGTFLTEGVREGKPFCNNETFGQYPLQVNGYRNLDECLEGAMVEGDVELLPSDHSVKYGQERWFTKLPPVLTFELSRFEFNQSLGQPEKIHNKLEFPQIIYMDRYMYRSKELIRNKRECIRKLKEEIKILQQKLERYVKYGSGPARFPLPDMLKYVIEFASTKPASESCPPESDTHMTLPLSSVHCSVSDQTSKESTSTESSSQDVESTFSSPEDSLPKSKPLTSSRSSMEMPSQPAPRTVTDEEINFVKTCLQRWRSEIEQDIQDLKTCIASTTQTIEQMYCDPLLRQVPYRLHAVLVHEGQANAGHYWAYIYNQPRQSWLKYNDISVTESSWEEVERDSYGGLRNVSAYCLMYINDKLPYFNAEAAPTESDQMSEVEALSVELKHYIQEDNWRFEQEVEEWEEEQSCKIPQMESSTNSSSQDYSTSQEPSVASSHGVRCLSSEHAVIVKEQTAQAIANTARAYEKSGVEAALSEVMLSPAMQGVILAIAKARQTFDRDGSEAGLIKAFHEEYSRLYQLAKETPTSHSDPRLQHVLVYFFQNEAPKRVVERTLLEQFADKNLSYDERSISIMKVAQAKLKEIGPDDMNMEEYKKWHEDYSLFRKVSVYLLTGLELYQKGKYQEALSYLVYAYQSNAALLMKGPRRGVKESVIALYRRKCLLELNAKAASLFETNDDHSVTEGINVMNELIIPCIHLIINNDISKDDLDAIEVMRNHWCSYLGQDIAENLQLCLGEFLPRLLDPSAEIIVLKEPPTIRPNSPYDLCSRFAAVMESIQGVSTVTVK
Procedure, shortened: as §1

Measured: log2 ratio of Biotin-Ahx-Ub-VS probe labelling

Sequence of USP24 (Q9UPU5 whole entry): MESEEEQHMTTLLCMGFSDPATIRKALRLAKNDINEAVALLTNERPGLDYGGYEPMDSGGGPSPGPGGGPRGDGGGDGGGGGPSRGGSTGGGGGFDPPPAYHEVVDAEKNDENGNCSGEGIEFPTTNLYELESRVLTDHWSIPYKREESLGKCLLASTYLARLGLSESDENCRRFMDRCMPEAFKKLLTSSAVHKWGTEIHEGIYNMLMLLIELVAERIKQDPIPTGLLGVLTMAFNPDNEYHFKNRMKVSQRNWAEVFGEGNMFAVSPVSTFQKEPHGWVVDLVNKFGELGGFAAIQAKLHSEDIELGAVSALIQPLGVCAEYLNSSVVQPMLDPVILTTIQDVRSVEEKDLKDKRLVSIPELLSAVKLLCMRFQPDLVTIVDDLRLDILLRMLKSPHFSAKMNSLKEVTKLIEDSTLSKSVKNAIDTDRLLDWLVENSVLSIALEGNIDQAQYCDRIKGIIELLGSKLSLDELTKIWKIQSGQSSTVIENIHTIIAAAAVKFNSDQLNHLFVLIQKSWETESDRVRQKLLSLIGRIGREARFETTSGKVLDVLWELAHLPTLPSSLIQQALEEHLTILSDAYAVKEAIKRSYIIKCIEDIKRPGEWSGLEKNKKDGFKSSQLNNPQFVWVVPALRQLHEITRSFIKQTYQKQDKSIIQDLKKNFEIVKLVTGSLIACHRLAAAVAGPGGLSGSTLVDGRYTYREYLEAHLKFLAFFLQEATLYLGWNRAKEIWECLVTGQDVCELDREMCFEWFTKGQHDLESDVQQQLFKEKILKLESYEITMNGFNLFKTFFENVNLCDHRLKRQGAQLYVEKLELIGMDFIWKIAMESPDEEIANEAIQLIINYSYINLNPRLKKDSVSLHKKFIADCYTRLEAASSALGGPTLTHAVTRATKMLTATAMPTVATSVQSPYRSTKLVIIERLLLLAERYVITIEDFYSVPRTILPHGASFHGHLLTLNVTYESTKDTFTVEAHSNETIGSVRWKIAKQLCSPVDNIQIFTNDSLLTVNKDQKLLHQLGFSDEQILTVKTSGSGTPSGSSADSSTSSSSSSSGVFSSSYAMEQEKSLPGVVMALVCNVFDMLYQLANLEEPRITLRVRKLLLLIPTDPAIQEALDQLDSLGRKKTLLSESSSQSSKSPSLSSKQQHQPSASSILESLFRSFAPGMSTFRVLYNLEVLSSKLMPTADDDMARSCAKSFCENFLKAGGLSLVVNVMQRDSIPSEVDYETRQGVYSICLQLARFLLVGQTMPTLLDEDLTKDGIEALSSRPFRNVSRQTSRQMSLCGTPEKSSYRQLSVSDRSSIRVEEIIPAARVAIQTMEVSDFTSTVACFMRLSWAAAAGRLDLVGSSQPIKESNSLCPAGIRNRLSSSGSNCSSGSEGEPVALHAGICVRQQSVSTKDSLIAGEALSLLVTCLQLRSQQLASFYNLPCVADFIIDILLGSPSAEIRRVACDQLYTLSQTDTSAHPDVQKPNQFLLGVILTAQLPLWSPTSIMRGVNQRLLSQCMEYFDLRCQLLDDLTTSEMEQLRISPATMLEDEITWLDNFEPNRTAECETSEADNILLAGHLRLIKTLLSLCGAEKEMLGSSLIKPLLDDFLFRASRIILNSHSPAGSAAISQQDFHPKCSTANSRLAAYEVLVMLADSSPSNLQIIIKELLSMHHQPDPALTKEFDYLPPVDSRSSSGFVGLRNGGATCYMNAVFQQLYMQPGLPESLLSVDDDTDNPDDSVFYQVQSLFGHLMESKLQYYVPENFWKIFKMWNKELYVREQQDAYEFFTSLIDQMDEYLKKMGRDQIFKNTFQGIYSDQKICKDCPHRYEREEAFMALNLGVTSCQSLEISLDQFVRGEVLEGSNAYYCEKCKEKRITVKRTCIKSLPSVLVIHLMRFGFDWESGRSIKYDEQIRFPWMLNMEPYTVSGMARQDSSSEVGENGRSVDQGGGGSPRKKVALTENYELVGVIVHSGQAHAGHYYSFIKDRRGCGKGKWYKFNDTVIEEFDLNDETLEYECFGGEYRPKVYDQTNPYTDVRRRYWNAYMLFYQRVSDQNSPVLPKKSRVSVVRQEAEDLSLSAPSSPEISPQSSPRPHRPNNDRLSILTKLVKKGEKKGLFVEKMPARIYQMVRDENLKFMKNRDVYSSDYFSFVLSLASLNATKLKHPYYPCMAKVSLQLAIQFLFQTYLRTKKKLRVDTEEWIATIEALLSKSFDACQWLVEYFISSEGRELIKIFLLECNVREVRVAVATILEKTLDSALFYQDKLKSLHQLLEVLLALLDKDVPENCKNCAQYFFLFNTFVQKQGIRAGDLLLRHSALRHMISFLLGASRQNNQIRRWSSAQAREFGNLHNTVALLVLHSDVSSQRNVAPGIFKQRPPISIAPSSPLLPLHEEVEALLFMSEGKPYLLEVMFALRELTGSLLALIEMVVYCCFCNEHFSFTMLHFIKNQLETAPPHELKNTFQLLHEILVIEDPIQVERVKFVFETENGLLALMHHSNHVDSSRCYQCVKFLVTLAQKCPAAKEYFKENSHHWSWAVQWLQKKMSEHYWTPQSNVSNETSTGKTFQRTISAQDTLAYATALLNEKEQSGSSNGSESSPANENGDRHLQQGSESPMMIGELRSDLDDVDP

Cc1n[nH]c(=O)c2c(NC(=O)CCl)oc(C)c12
inactive: USP19 -0.168 | USP24 -0.0362 | USP25 0.114 | USP28 -0.11

From the supplement of paper PMC11732987, “Enantioselective OTUD7B fragment discovery through chemoproteomics screening and high-throughput optimisation” (Communications Chemistry, 2025)
